Bioassay records from PubChem BioAssay.
Most compounds without a hit are left out; they make up all but 6.6% or so of the library.
BoNT F protease: BoNT/F light chain protease inhibitors, primary screen, biochemical, flow cytometry, MLPCN library; Botulinum neurotoxin type F light chain protease (Clostridium botulinum); Multiplex microsphere protease cleavage assay; inhibition, % at 10 µM; actives 0.22% (n = 360,000); in the data active means inhibition above about 35%, passing the limit was not always enough
Bead autofluor: flagged as autofluorescent in microsphere protease counterscreen | fluorescence intensity (test concentration not listed) | AID 624483 | actives 3.1% (n = 360,000) | compound autofluorescence counterscreen, microsphere flow cytometry; active compounds read high; in the data active means fluorescence intensity above about 16000
Mtb FBA inh: Mtb FBA enzyme inhibitors, primary screen, biochemical, fluorescence, strain H37Rv; AID 588726, 2011; inhibition, % at 1 µM; purified M. tuberculosis FBA, fluorescence read-out; actives 2.3% (n = 360,000); in the data active means inhibition above about 27%
BoNT A protease: BoNT/A light chain protease inhibitors, primary screen, biochemical, flow cytometry, MLPCN library. inhibition, % at 10 µM. actives 0.17% (n = 360,000). multiplex microsphere protease substrate cleavage. AID 588499, 2011
Anthrax LF inh2: Bacillus anthracis LF protease inhibitors, primary screen, biochemical, multiplex microsphere, MLPCN library. actives 0.12% (n = 360,000). multiplex microsphere protease cleavage assay. inhibition, % at 10 µM. Lethal factor (Bacillus anthracis), P15917
Target sequence (P15917 whole entry, looked up): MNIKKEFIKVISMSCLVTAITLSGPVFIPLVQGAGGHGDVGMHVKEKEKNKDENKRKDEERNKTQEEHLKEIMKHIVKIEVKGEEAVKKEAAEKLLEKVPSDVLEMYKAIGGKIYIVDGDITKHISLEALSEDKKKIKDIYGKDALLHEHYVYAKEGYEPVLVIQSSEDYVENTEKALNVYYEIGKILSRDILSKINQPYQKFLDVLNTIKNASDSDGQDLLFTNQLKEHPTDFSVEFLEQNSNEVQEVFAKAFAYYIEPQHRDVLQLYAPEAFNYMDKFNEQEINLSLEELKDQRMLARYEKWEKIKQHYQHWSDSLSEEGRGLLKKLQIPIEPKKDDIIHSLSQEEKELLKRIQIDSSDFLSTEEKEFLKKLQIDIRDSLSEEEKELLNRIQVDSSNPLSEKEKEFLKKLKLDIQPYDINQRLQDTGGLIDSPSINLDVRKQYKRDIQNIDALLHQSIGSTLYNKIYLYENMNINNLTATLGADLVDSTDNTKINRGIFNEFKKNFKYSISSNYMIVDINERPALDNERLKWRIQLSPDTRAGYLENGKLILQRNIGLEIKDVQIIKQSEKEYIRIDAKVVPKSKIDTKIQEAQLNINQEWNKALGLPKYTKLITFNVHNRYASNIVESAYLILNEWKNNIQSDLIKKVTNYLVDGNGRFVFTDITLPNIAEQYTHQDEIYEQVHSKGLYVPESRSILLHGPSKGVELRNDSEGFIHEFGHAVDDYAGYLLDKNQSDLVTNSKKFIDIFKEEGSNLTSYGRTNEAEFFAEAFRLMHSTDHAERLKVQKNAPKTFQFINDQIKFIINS
GDH-TPI counter-1: GDH-TPI coupling enzyme inhibitors, primary screen, artefact control for M. tuberculosis FBA inhibitor project, biochemical, absorbance, full deck; GDH-TPI coupled enzyme counterscreen, NADH absorbance; inhibition, % at 4.8 µM; actives 1.2% (n = 360,000); AID 588335, 2011; in the data active means inhibition above about 30%
BoNTA LC inh 1: BoNT/A light chain protease inhibitors, confirmation, biochemical, flow cytometry, cherry pick 1 | shares compounds with BoNT F protease | multiplex microsphere protease assay | inhibition, % at 10 µM | actives 3% (n = 720); in the data active means inhibition above about 32%
BoNTF LC inh 1: BoNT/F light chain protease inhibitors, confirmation, biochemical, flow cytometry, cherry pick 1. multiplex microsphere protease cleavage assay. 720 tested, under 10 active. inhibition, % at 10 µM. AID 602140, 2011. shares compounds with BoNT F protease; call rule not given here
Anthrax LF CP1: Bacillus anthracis LF protease inhibitors, confirmation, biochemical, multiplex microsphere, cherry pick 1; inhibition, % at 10 µM; 720 tested, under 10 active; multiplex microsphere protease cleavage assay; shares compounds with BoNT F protease; call rule not given here
BoNT-A LC CP2: BoNT/A light chain protease inhibitors, confirmation, biochemical, flow cytometry, cherry pick 2; AID 602325, 2012; multiplex microsphere protease cleavage assay; inhibition, % at 10 µM; shares compounds with BoNT A protease; actives 10% (n = 150); in the data active means inhibition above about 24%
LF protease CP2: Bacillus anthracis LF protease inhibitors, confirmation, biochemical, multiplex microsphere; shares compounds with BoNT A protease; multiplex microsphere protease cleavage assay; inhibition, % at 10 µM; actives 7% (n = 150); AID 602327, 2012; in the data active means inhibition above about 25%
BoNTF LC inh 2: BoNT/F light chain protease inhibitors, confirmation, biochemical, flow cytometry, cherry pick 2; shares compounds with BoNT A protease; multiplex microsphere protease cleavage assay; inhibition, % at 10 µM; actives 7% (n = 150); AID 602336, 2012; in the data active means inhibition above about 25%
Mtb FBA confirm: M. tuberculosis aldolase blockers, biochemical, fluorescence, strain H37Rv, confirmation; shares compounds with Mtb FBA inh; inhibition, % at 1 µM; actives 78% (n = 5,600); AID 651616, 2012; purified M. tuberculosis FBA, fluorescence read-out; in the data active means inhibition above about 27%
GDH-TPI counter-2: GDH-TPI coupling enzyme inhibitors, artefact control for M. tuberculosis FBA inhibitor project, biochemical, fluorescence, high throughput; shares compounds with Mtb FBA inh; GDH-TPI coupled enzyme counterscreen; inhibition, % at 1 µM; actives 81% (n = 5,600); AID 652141, 2013; in the data active means inhibition above about 10%
Each line names hits and unclear results; the compound was inactive in the other large screens (follow-up assays come after a bar, where shown). Unless noted, no stated cut-off is given here; in the data, active means inhibition above about 30%; inconclusive means no clear call, values can overlap the other calls; inactive means below that.

Cc1ccc(C)c2nc(N3CCCC3)c(C#N)cc12	Mtb FBA inh 33.1, BoNT A protease 36.2 | BoNTA LC inh 1 inactive | BoNTF LC inh 1 inactive | Anthrax LF CP1 inactive | Mtb FBA confirm 173.3 | GDH-TPI counter-2 146.4
CCN(CC)CCNC(=O)CNC(=O)c1nn(-c2ccc(OC)cc2OC)c(=O)c2ccccc12	none
CC(=O)NC(c1ccc(F)c(F)c1)c1nc(-c2ccccc2)cs1 (configuration not stated)	none
CN1/C(=C\C=N\NC(=O)c2cccnc2)C(C)(C)c2ccccc21	none
COc1ccc(C(CNC(=O)c2ccc(OC)c(S(=O)(=O)N3CCCC3)c2)N2CCCC2)cc1 (configuration not stated)	BoNT F protease 40.3, Bead autofluor 21380 | BoNT-A LC CP2 inactive | LF protease CP2 inactive | BoNTF LC inh 2 inactive
O=C(CCC1CCCC1)N1CCN(S(=O)(=O)c2ccc(Br)cc2)CC1	BoNT F protease 82.7, BoNT A protease 80.0, Anthrax LF inh2 89.4 | BoNT-A LC CP2 inactive | LF protease CP2 inactive | BoNTF LC inh 2 inactive
CCNC(=O)COC(=O)/C=C/c1cccc(F)c1	none
COc1ccc(C(CNC(=O)c2cccc(S(=O)(=O)N3CCCCC3)c2)N2CCCC2)cc1 (configuration not stated)	none | BoNT-A LC CP2 inactive | LF protease CP2 inactive | BoNTF LC inh 2 inactive
CC(C)N1CCCC(C)(C(=O)Nc2nccc3ccccc23)C1 (configuration not stated)	none
Cc1nc2nc(Cc3ccccc3)[nH]n2c(=O)c1Cl	Mtb FBA inh 29.4 | BoNTA LC inh 1 inactive | BoNTF LC inh 1 inactive | Anthrax LF CP1 inactive | Mtb FBA confirm 49.4 | GDH-TPI counter-2 50.0
O=C(O)c1ccc(NS(=O)(=O)c2cccc(C(=O)Nc3cccc(C(=O)O)c3)c2)cc1	none | BoNTA LC inh 1 inactive | BoNTF LC inh 1 inactive | Anthrax LF CP1 inactive
O=C(O)CNC(=O)CCCn1nnc2ccccc2c1=O	none
CC(Oc1ccccc1F)c1nnc(SCC(=O)c2c(N)n(C3CC3)c(=O)[nH]c2=O)o1 (configuration not stated)	BoNT F protease 90.7, BoNT A protease 95.9, Anthrax LF inh2 98.1 | BoNT-A LC CP2 inactive | LF protease CP2 inactive | BoNTF LC inh 2 inactive
CC(C)C1C(=O)N(Cc2cn(CCC3OCCCO3)nn2)CCS(=O)(=O)N1Cc1ccc(-c2ccc(Cl)nc2)cc1 (configuration not stated)	none
COc1ccc(-c2cc3c(c4c2ccn4C)C2CCC3C2)cc1 (configuration not stated)	none (no result: GDH-TPI counter-1) | BoNT-A LC CP2 inactive | LF protease CP2 inactive | BoNTF LC inh 2 inactive
COc1ccccc1C(CNC(=O)c1ccc(C)c(S(=O)(=O)N2CCCCC2)c1)N1CCCC1 (configuration not stated)	Bead autofluor 71619 | BoNT-A LC CP2 inactive | LF protease CP2 inactive | BoNTF LC inh 2 25.0
O=C1CCC(C(=O)N2CCCCCC2)CN1CCc1ccc(Cl)cc1 (configuration not stated)	none
COC(=O)c1cc(COc2ccc3c4c(c(=O)oc3c2)CCCC4)c(C)o1	none
CCCNC(=O)C1CC(c2ccc(C(F)(F)F)cc2)=NO1 (configuration not stated)	none
Cc1[nH]c2ccc(CNS(=O)(=O)c3ccc(S(=O)(=O)N4CCOCC4)cc3)cc2c1C	none | BoNT-A LC CP2 inactive | LF protease CP2 inactive | BoNTF LC inh 2 inactive
COc1cccc(C(=O)OCC(=O)c2c[nH]c3ccccc23)c1O	none | BoNT-A LC CP2 inactive | LF protease CP2 inactive | BoNTF LC inh 2 37.3
COc1cccc(-c2cc3c(c4c2ccn4C)C2CCC3C2)c1 (configuration not stated)	none (no result: GDH-TPI counter-1) | BoNT-A LC CP2 inactive | LF protease CP2 inactive | BoNTF LC inh 2 inactive
CCCC(C(=O)NCCc1ccc(S(N)(=O)=O)cc1)c1ccccc1 (configuration not stated)	none
O=C(Cc1ccccc1)c1ccccn1	BoNT A protease 33.2 | BoNT-A LC CP2 33.1 | LF protease CP2 29.0 | BoNTF LC inh 2 inactive
COc1ccc(C(CNC(=O)c2cc(S(=O)(=O)N3CCCCC3)ccc2C)N2CCCC2)cc1 (configuration not stated)	BoNT F protease 44.9, Bead autofluor 19413 | BoNT-A LC CP2 inactive | LF protease CP2 inactive | BoNTF LC inh 2 35.3
Nc1c(C(=O)NC2CCCC2)c2nc3ccccc3nc2n1CC1CCCO1 (configuration not stated)	Mtb FBA inh 47.3, BoNT A protease 30.7 | BoNTA LC inh 1 inactive | BoNTF LC inh 1 inactive | Anthrax LF CP1 inactive | Mtb FBA confirm active | GDH-TPI counter-2 active
Cc1ncoc1C(=O)NC1CCCc2c1cnn2-c1ccc(C(C)(C)C)cc1 (configuration not stated)	none
O=C(O)CC1S/C(=N/N=C/C=C/c2ccccc2[N+](=O)[O-])NC1=O (configuration not stated)	none
CCN(CC)c1ccc2cc(C(=O)c3cccs3)c(=O)oc2c1	BoNT A protease 53.5, Anthrax LF inh2 32.6 (no result: GDH-TPI counter-1) | BoNT-A LC CP2 inactive | LF protease CP2 inactive | BoNTF LC inh 2 inactive
